hgDAF12 agonist: activates the H. glycines DAF-12 receptor ligand-binding domain. activation, % at 6.8 µM. hit rate 1.8% among 370,000. HEK293 GAL4-hgDAF12 UAS-luciferase reporter, agonist luminescence; normalized to butyrate control. AID 687014;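 active = activation above a cutoff set at the mean of all screened compounds plus 3 SD, cut at about 10% in these data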;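 note: 0% = DMSO wells and 100% = sodium butyrate wells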
ssDAF-12 act: activators of S. stercoralis DAF-12 nuclear receptor | hit rate 1% among 370,000 | activation, % at 6.8 µM | AID 652126 | HEK293 ssDAF-12/GRIP1 lit1-tk-luc reporter, luminescence; % of 3 µM dafachronic acid response;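 active = activation above the mean over all tested compounds plus 3 SD, cut at about 0.9% in these data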;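 note: 0% = DMSO-only wells and 100% = 3 µM delta7-dafachronic acid wells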
DAX1 inh-1: inhibits human nuclear receptor DAX1; P51843; HEK293 Gal4-DAX1 luciferase reporter, luminescence; inhibition, % at 6.75 µM; hit rate 0.99% among 340,000;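 active = inhibition above the mean over all tested compounds plus 3 SD, cut at about 4.2% in these data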;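 note: 0% = DAX1-transfected cells with DMSO and 100% = empty-vector control cells with DMSO; inhibition shows as a rise in luminescence from relieved DAX1 repression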
DAX1 inh-2: DAX1 (NR0B1) inhibition, primary screen. HEK293T StAR-luciferase reporter, SF-1/DAX-1 repression relief. inhibition, % at 6.8 µM. hit rate 1.1% among 370,000. AID 652010;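 active = inhibition above the mean over all tested compounds plus 3 SD, cut at about 3.6% in these data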;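 note: 0% = DAX-1 cells with DMSO and 100% = cells lacking DAX-1 with DMSO; higher inhibition means more luminescence from relief of DAX-1 repression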
hcDAF-12 act: activates DAF-12 receptor from parasite H. contortus; HEK293 hcDAF-12 lit1-tk-luc reporter, luminescence; 0% DMSO, 100% Δ7-dafachronic acid; activation, % at 6.8 µM; hit rate 1.4% among 370,000; AID 652067;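 active = activation above the mean of all tested compounds plus 3 SD, cut at about 5.5% in these data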;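 note: 100% = response to 3 µM Δ7-dafachronic acid high control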
hgDAF12 conf: confirmation of H. glycines DAF-12 agonists; AID 743050; HEK293 GAL4-hgDAF12 luciferase reporter, agonist mode; percent of butyrate response; shares compounds with hgDAF12 agonist; hit rate 80% among 3,300; activation, % at 6.8 µM;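 active = mean activation over triplicate wells above the hit cutoff derived from the earlier primary screen, cut at about 11% in these data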;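 note: 0% = DMSO low control and 100% = 2 mM sodium butyrate high control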
LXR ag 2: counter-screen for DAF-12 agonists: agonists of human LXR-beta. shares compounds with hgDAF12 agonist. HEK293 Gal4-LXR luciferase reporter, 24 h. activation, % at 6.8 µM. 3,300 tested, under 10 active. AID 743051;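 active = mean activation of the triplicate above a set limit carried over from the primary screen, none filed active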
Target sequence (P55055 whole entry, looked up, the tested form may be a part): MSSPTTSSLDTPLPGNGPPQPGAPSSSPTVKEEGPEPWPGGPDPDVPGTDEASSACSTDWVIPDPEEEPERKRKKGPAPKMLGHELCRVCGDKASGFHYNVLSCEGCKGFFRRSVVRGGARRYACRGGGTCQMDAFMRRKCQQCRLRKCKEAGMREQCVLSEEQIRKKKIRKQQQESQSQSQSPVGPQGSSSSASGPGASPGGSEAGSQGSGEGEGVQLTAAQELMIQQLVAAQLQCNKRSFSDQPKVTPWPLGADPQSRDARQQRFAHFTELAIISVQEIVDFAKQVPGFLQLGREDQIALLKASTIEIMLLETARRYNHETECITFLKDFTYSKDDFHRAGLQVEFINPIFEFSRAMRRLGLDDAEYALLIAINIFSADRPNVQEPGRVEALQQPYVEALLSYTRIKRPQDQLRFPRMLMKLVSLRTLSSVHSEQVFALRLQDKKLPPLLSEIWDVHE
* hit, by the source's call; . = no result shown. This is a sample that favours compounds with a hit; in the whole collection about 4.1% have one here.

SMILES	hgDAF12 agonist	ssDAF-12 act	DAX1 inh-1	DAX1 inh-2	hcDAF-12 act	hgDAF12 conf	LXR ag 2
CC(=O)c1ccc(NC(=O)c2noc3c2CCC3)cc1	5.9	-1.2	-4.8	2.4	3.2	.	.
CC(=O)NCCC1CCCCN1C(=O)c1cc(COc2cc(C)ccc2C)on1 (stereo not given)	15.7*	0.8	1.4	1.9	4.6	13.3*	0.6
NC(=O)c1ccc(-c2noc(-c3ccccc3F)n2)cc1	15.1*	0.3	-2.5	1.9	5.6*	13.3*	0.9
Cc1cccc(NC(=O)c2ccc3c(c2)OCCO3)c1	16.9*	-0.6	-3.3	1.9	5.2	17.7*	1.2
Cc1sc(=NC(=O)c2ccco2)n(C)c1-c1ccc(F)cc1	9.7	0.5	0.1	2.0	5.3	.	.
O=C(Nc1ccc(O)cc1)c1c(O)c2c([nH]c1=O)CCCC2	14.2*	0.7	1.3	3.7*	4.9	13.3*	0.9
Cc1ccc(C(=O)Nc2ccc(SC(F)F)cc2)s1	19.7*	-0.5	2.5	4.2*	5.3	12.7*	0.6
Cn1c(-c2ccc(Br)o2)nc2ccccc21	15.2*	1.0*	2.5	3.7*	5.8*	14.8*	0.8
Cc1ccc(SCCN2CCC(C)CCC2=O)cc1 (stereo not given)	14.4*	0.2	1.8	1.8	3.5	17.3*	0.6
CC(=O)c1sc(N/N=C\c2ccc(N(C)C)cc2)nc1C	13.7*	0.3	4.5*	2.5	2.8	16.4*	0.9
CCN(CC)c1ccc(/C=N/NC(=O)c2ccc(Br)o2)cc1	17.4*	0.2	1.6	1.8	1.9	18.6*	0.7
C/C(CC(=O)Nc1c(C)cc(C)cc1C)=N\NC(=O)OC(C)(C)C	13.4*	-0.3	3.2	1.3	0.9	0.7	0.0
CCN(CC)c1ccc(/C=N/NC(=O)c2ccc3c(c2)OCCO3)cc1	3.1	-0.9	-0.2	-0.1	0.5	.	.
O/N=C/c1cc(Br)cc(Br)c1OCc1ccccc1	-3.5	-1.5	-1.1	-0.3	-1.6	.	.
Cc1c(NC(=O)COC(=O)c2ccccc2Cl)c(=O)n(-c2ccccc2)n1C	1.9	-0.9	0.1	-0.6	-1.6	.	.
Cc1nn(-c2ccccc2)c2sc(C(=O)O)cc12	3.5	-1.1	0.3	0.1	-1.2	.	.
OC(CCN1CCCCC1)(c1ccccc1)c1ccccc1	7.1	-0.9	-1.2	0.8	-0.5	.	.
O=Cc1ccc(-c2nc3ccccc3s2)o1	13.6*	-0.2	-1.0	1.7	6.0*	10.8*	0.5
O=C(NCc1ccncc1)c1ccc2nc(Cc3ccccc3F)oc2c1	-2.0	-1.7	-0.5	-3.4	-0.7	.	.
CCOc1ccc(NC(=O)/C=C/c2ccccc2)c([N+](=O)[O-])c1	5.9	-0.2	0.0	-0.2	2.1	.	.
COC(=O)c1ccc2nc(-c3ccc(C)cc3)c(Cc3cccc(F)c3)n2c1	1.5	-1.1	.	0.2	1.2	.	.
CCn1cnc2cc(NC(=O)c3ccc(C)cc3)ccc21	13.5*	0.5	1.1	1.6	2.4	10.8*	0.4
O=C(N/N=C/c1c[nH]c2ccc(Br)cc12)C1CC1	-0.1	-1.1	0.3	-0.3	-0.6	.	.
Cc1noc(C)c1CSc1nc2ccccc2[nH]1	-0.7	-1.3	0.1	0.4	-0.5	.	.
O=C(c1ccc2nc(Cc3cccc(Cl)c3)oc2c1)N1CCC(O)CC1	-0.4	-0.5	0.3	-0.3	0.1	.	.
SMILES	hgDAF12 agonist	ssDAF-12 act	DAX1 inh-1	DAX1 inh-2	hcDAF-12 act	hgDAF12 conf	LXR ag 2
CC(=O)c1ccc(N/C=C\C(=O)c2ccc(C)cc2)cc1	18.5*	2.0*	1.9	2.4	2.9	19.7*	0.8
O=C(O)CC1=C(Nc2ccccc2)C(=O)N(c2ccccc2)C1c1ccc(F)cc1 (stereo not given)	18.3*	-0.8	0.3	1.7	2.8	10.9*	0.4
COc1ccc(C2=NOC(CNC(N)=S)C2)cc1 (stereo not given)	13.5*	0.8	4.5*	2.3	3.7	15.5*	0.6
O=C(c1ccc(Cl)s1)N1CCc2ccccc21	14.9*	1.5*	3.0	2.4	6.4*	17.6*	0.5
O=C(Cc1c[nH]c2ccccc12)Nc1ccc(Nc2cccnc2)c(Br)c1	-0.2	-1.4	.	-2.1	-0.1	.	.
COc1ccc(C(=O)Nc2ccc([N+](=O)[O-])cn2)cc1OC	-0.4	-1.3	-1.3	1.0	-0.9	.	.
Cc1ccc(C2OCC(C)([N+](=O)[O-])CO2)cc1 (stereo not given)	2.4	-1.2	0.2	0.1	1.2	.	.
O=C(Nc1cccnc1)c1cc2cc(Br)ccc2o1	13.9*	0.0	6.6*	2.3	5.1	14.2*	1.0
COc1ccc(-c2ccc(C(=O)Nc3cccc(F)c3)c3occc23)c(C)c1	14.2*	-0.4	.	3.7*	4.1	6.3	0.7
CC(C)(C)Nc1nc2cc([N+](=O)[O-])ccc2o1	0.0	-1.0	-0.5	0.3	0.4	.	.
Cc1ccc(NC(=O)[C@H]2CC(=O)O[C@@H]2c2ccccc2)cc1C	3.0	-0.1	.	0.2	1.6	.	.
CC(C)C(=O)Nc1nnc(COc2ccc(Cl)cc2)s1	-0.6	-0.7	2.5	-0.2	0.1	.	.
Cc1cc(O)cc(=O)n1-c1ccc(Cl)c(C(F)(F)F)c1	-0.8	-1.0	.	0.1	0.8	.	.
COC(=O)[C@]12C[C@H](CC(=O)NCc3cccs3)C(=O)N(CCc3ccc(OC)c(OC)c3)C1=C[C@H](C1CCCC1)O[C@@H]2C	-0.4	-1.3	.	-0.8	-3.5	.	.
[O-]/[N+](=C\C=C\c1ccccc1)c1ccccc1	14.4*	0.3	3.2	1.4	3.8	13.7*	0.5
O=C(NC1CCCCN(Cc2cccc(C(F)(F)F)c2)C1=O)c1c(F)cccc1F (stereo not given)	-2.8	-2.0	.	-0.6	-2.0	.	.
Cc1ccc(-c2cc(C(=O)N3CCCCCC3)no2)cc1	14.3*	1.3*	0.4	3.0	5.4	20.7*	1.4
COc1ccc(-c2ccc(C(=O)Nc3ccc(Cl)cc3)c3occc23)c(C)c1	17.6*	-0.8	.	2.0	-0.4	7.9	0.4
CCOc1ccc(CCNC(=O)c2cc3sccc3n2CC)cc1OC	-3.7	-2.3	.	-3.7	-5.0	.	.
O=C(CSc1nnc(NC(=O)Cc2ccccc2)s1)NCC1CCCO1 (stereo not given)	-0.3	-0.7	1.3	-0.2	3.5	.	.
O=C(Nc1nc2ccccc2s1)Nc1ccc(F)cc1F	13.7*	-0.1	3.3	1.5	5.5	15.4*	0.8
O=C(Nc1ccon1)c1ccc(N2CCCCC2)c([N+](=O)[O-])c1	15.3*	0.2	2.0	2.1	3.0	16.9*	1.0
COC(=O)N=Nc1c(O)[nH]c2ccc(Br)cc12	8.4	-0.4	1.4	1.5	2.5	.	.
Cc1ccc2nc(-c3ccc(NC(=S)NCCC(C)C)cc3)sc2c1	13.6*	0.4	1.9	3.2	3.9	15.1*	0.6
CCn1c2ccccc2c2cc(NC(=O)COC(=O)c3cc(F)ccc3C)ccc21	2.2	-1.1	.	0.8	-0.5	.	.

High-throughput results from PubChem.
